Our source for the outcome and AC50 values is PubChem BioAssay (EPA / NIEHS).

Inconclusive results are not listed. Some structures have more than one record in an assay (separate samples or runs), and their calls can disagree. Active and inactive are the calls of the source. The calls were made as follows: active = hit-call score of the fitted dose curve at least 0.9, where 1 is the maximum; inconclusive = response in the unintended direction; inactive = score below 0.9.

Assay [1] concerns the target Estrogen-related receptor gamma (Homo sapiens) (UniProt P62508). The assay can be described thus: ATG_ERRg_TRANS: Attagene TRANS-FACTORIAL HepG2 Assay for human Estrogen-Related Receptor gamma (ERRg) (AID 2282977).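 Also: hits increase reporter signal over DMSO so potencies reflect activators.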 Conditions: HepG2 Attagene TRANS reporter, ERRg transactivation. In outline: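 Transient HepG2 transfectants, 24 h compound exposure, GAL4-UAS reporter mRNA by RT-PCR/6-FAM labelling/capillary electrophoresis; positive direction vs DMSO.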

Assay [2] deals with Glucocorticoid receptor (Homo sapiens) (UniProt P04150). The assay can be described thus: ATG_GR_TRANS: Attagene TRANS-FACTORIAL HepG2 Assay for human Glucocorticoid Receptor (GR) (AID 2282978).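 Also: activators score as hits since higher reporter transcript over DMSO is fitted.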 To be noted: HepG2 Attagene TRANS GR reporter, mRNA transcription. In outline: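 Transient MRTU transfection of HepG2 (GAL4-UAS reporters, exogenous NR-GAL4 chimeras), 24 h dosing. Readout: reporter transcript via RT-PCR + capillary electrophoresis fluorescence. Positive direction vs DMSO baseline.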

Assay [3] deals with Bile acid receptor (Homo sapiens) (UniProt Q96RI1). The assay can be described thus: ATG_FXR_TRANS: Attagene TRANS-FACTORIAL HepG2 Assay for Farnesoid X Receptor (FXR) (AID 2282979).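 Also: hits raise reporter mRNA above DMSO so AC50 marks FXR activation.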 To be noted: HepG2 Attagene TRANS FXR-GAL4 reporter transcription. In outline: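 Transient transfection of HepG2 with multiplexed GAL4-UAS reporter units; exogenous FXR-GAL4 chimera. Dose 24 h → TriZol RNA → oligo(dT) RT → PCR, 6-FAM primer extension, HpaI cut → CE. Gain vs DMSO.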

For assay [4], the target named is Oxysterols receptor LXR-alpha (Homo sapiens) (UniProt Q13133). The assay can be described thus: ATG_LXRa_TRANS: Attagene TRANS-FACTORIAL HepG2 Assay for human Liver X Receptor alpha (LXRa) (AID 2282980). To be noted: HepG2 Attagene TRANS reporter, LXRa transactivation. In short, it runs like this: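 Transfect HepG2 with GAL4-UAS multiplex reporter constructs (TRANS format, chimeric receptor-GAL4); treat 24 h; extract RNA, reverse-transcribe, PCR-amplify, FAM-label, HpaI-digest; resolve fragments by capillary electrophoresis. Upward response vs DMSO.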

Assay [5] deals with Oxysterols receptor LXR-beta (Homo sapiens) (UniProt P55055). Put plainly: ATG_LXRb_TRANS: Attagene TRANS-FACTORIAL HepG2 Assay for human Liver X Receptor beta (LXRb) (AID 2282981). To be noted: HepG2 Attagene TRANS GAL4-LXRb reporter, mRNA. In outline:
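HepG2 cells transiently transfected with multiple reporter transcription units carrying chimeric NR-Gal4 proteins acting on GAL4-UAS reporters; compound exposure 24 h. Reporter mRNA quantified by RT-PCR, 6-FAM labelling, HpaI digestion and capillary electrophoresis; gain of signal versus DMSO.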

Assay [6] concerns the target Hepatocyte nuclear factor 4-alpha (Homo sapiens) (UniProt P41235). Put plainly: ATG_HNF4a_TRANS: Attagene TRANS-FACTORIAL HepG2 Assay for human Hepatocyte Nuclear Factor 4 alpha (HNF4a) (AID 2282982). To be noted: HepG2 HNF4a transactivation reporter, mRNA readout. In short, it runs like this:
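HepG2 cells transiently transfected with multiplexed GAL4-UAS reporter units responsive to chimeric NR-GAL4 proteins; compound exposure 24 h. Reporter mRNA quantified by RT-PCR, 6-FAM labelling, HpaI digestion and capillary electrophoresis; gain of signal versus DMSO baseline.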

A short description of assay [7]: ATG_M_06_TRANS: Attagene TRANS-FACTORIAL HepG2 Assay for M06 Transcription Factor (Internal Marker) (AID 2282983). To be noted: HepG2 Attagene TRANS M06 internal marker reporter. In outline:
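Transfect HepG2 with MRTUs → dose compounds 24 h → isolate RNA, oligo(dT) RT → PCR with reporter primers → 6-FAM primer extension → HpaI digest → CE fragment analysis. Positive direction vs DMSO.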

Assay [8] is described as follows: ATG_GAL4_TRANS: Attagene TRANS-FACTORIAL HepG2 Assay for GAL4 (Internal Marker) (AID 2282976). To be noted: HepG2 Attagene TRANS GAL4 internal marker reporter. In short, it runs like this:
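First, HepG2 cells were transfected with reporter units under GAL4-UAS control. Next, they were treated with chemical for 24 h. Finally, RNA was reverse-transcribed, PCR-amplified, FAM-labelled and resolved by capillary electrophoresis, with induction scored against DMSO.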

The nature of assay [9]: ATG_M_32_TRANS: Attagene TRANS-FACTORIAL HepG2 Assay for M32 Transcription Factor (Internal Marker) (AID 2282984).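 Also: transcript level of a background control reporter unit measured by RT-PCR and capillary electrophoresis.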 To be noted: HepG2 Attagene TRANS M32 internal marker reporter. In short, it runs like this: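 HepG2 cells transiently transfected with multiple GAL4-UAS reporter transcription units, dosed for 24 hours; reporter mRNA quantified by RT-PCR, 6-FAM primer extension, HpaI digestion and capillary electrophoresis. Gain-of-signal fitted versus DMSO baseline; internal background-control marker.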

In assay [10] the target is Nuclear receptor subfamily 4 group A member 2 (Homo sapiens) (UniProt P43354). Put plainly: ATG_NURR1_TRANS: Attagene TRANS-FACTORIAL HepG2 Assay for human Nuclear Receptor Related Protein 1 (NURR1) (AID 2282985). Conditions: HepG2 Attagene TRANS reporter, mRNA readout. In outline:
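HepG2 cells transiently transfected with GAL4-UAS reporter units and chimeric NR-Gal4 constructs; chemical exposure 24 h. Reporter mRNA quantified by RT-PCR, fluorescent labelling and capillary electrophoresis; gain of signal fitted relative to DMSO baseline.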

Chain of Nuclear receptor subfamily 4 group A member 2 (Homo sapiens) (P43354 whole entry, looked up, the tested form may be a part): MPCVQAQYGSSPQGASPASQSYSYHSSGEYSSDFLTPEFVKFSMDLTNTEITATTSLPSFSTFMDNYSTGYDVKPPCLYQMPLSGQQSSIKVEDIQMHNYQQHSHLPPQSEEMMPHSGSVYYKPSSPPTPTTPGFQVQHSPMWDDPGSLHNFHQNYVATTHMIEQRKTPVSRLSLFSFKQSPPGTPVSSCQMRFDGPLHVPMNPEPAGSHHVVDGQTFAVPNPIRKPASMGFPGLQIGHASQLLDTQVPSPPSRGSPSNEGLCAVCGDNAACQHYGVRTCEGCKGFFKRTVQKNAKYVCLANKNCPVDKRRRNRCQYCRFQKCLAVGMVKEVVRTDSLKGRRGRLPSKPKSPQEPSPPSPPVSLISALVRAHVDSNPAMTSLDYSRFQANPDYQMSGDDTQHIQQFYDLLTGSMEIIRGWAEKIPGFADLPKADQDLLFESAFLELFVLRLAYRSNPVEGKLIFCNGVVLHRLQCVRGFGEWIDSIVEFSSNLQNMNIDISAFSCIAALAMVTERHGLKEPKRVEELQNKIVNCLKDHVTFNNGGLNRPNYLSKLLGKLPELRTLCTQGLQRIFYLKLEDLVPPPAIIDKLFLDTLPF
Chain of Bile acid receptor (Homo sapiens) (Q96RI1 whole entry, looked up, the tested form may be a part): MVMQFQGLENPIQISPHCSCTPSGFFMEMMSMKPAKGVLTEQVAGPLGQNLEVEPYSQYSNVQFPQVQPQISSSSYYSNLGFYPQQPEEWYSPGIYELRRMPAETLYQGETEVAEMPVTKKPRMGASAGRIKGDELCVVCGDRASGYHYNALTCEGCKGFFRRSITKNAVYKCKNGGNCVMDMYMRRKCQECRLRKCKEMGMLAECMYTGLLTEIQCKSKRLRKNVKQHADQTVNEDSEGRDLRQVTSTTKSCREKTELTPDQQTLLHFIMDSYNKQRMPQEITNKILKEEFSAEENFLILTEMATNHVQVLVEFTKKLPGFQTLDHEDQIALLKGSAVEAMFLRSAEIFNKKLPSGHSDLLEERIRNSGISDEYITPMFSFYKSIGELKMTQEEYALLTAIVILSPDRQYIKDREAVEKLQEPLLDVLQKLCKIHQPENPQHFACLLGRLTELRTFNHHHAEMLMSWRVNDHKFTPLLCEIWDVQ
Chain of Oxysterols receptor LXR-beta (Homo sapiens) (P55055 whole entry, looked up, the tested form may be a part): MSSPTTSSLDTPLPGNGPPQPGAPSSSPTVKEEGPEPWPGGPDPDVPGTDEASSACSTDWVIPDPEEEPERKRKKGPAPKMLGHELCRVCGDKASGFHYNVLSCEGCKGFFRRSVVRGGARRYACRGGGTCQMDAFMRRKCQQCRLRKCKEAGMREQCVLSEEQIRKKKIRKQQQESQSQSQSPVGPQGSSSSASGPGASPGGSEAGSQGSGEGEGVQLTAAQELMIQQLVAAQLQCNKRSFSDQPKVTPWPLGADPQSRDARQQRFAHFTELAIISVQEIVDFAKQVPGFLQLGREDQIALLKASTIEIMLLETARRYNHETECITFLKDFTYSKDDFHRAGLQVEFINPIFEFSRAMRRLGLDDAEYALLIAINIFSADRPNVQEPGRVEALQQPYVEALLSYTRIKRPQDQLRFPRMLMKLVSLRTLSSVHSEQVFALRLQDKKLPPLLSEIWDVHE
Chain of Hepatocyte nuclear factor 4-alpha (Homo sapiens) (P41235 whole entry, looked up, the tested form may be a part): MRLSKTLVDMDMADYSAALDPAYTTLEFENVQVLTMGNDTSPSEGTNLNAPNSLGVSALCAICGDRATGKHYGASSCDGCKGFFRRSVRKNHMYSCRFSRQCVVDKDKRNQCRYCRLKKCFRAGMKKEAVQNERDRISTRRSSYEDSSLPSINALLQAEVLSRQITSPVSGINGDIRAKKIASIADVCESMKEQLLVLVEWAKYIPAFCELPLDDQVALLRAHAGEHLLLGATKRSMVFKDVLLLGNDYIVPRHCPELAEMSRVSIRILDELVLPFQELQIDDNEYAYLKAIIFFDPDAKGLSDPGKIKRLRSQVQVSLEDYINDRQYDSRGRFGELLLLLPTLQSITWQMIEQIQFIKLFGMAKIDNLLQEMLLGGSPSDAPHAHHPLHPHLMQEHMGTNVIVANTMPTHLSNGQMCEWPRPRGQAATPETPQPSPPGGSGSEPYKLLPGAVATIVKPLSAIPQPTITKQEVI
Chain of Glucocorticoid receptor (Homo sapiens) (P04150 whole entry, looked up, the tested form may be a part): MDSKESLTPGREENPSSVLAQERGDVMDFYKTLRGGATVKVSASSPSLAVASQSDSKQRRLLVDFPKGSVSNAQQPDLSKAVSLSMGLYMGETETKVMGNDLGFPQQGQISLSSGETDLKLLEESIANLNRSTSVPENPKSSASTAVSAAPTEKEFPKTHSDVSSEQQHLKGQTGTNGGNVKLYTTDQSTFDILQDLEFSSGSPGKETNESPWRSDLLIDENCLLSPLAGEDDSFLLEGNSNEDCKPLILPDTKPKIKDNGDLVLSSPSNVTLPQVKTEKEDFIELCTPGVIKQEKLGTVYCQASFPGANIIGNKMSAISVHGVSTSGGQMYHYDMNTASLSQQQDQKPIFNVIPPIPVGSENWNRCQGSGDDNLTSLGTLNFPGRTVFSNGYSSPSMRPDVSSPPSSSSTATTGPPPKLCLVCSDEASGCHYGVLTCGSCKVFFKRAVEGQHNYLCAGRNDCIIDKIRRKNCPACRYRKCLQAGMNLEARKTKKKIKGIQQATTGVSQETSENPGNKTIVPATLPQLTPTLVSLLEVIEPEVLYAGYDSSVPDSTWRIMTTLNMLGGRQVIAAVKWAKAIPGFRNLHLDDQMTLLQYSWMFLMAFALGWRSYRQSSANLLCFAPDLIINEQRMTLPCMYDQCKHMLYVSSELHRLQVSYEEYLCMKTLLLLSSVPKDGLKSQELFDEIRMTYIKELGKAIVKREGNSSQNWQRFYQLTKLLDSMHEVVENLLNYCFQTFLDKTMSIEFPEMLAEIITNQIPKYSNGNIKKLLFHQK
Chain of Oxysterols receptor LXR-alpha (Homo sapiens) (Q13133 whole entry, looked up, the tested form may be a part): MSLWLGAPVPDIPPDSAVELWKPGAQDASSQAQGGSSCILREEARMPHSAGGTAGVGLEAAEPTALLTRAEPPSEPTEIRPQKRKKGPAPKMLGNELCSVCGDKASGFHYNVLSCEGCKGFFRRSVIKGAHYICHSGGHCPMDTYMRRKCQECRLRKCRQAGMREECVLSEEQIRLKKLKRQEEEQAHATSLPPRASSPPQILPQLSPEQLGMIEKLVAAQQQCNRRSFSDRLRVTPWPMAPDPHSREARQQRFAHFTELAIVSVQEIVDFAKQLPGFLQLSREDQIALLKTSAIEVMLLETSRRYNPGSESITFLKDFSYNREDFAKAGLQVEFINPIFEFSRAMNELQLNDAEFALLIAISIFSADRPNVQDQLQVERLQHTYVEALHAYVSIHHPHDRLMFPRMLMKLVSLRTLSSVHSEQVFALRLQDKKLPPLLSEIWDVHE
Chain of Estrogen-related receptor gamma (Homo sapiens) (P62508 whole entry, looked up, the tested form may be a part): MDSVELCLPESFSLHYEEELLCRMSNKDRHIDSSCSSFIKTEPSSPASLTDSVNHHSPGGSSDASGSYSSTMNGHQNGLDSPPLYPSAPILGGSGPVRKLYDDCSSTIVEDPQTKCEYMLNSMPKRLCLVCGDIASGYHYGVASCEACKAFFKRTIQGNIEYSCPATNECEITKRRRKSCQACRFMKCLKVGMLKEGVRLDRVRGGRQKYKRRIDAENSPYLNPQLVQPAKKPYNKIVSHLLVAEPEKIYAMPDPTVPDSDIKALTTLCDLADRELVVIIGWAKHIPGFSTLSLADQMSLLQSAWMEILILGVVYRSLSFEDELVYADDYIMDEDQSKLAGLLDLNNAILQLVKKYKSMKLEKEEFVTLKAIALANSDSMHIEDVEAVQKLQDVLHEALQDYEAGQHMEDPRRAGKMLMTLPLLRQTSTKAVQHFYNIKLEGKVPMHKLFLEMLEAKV

For orientation: AC50 means the concentration giving half of the maximal activity seen. As for `CCCCNC(=O)OCC#CI`, the outcome in assay [1], in [2], in [3], in [4], in [5] and in [7] was inactive. The AC50 in assay [6] is 64.2 µM (active).
Consider `CON(C)C(=O)Nc1ccc(Cl)c(Cl)c1`, for which the result in [8], in [1], in assay [2], in assay [4], in assay [5] and in assay [6] was inactive. Moreover, the call in assay [7], in assay [9] and in [10] was inactive.
For `COc1ccc(C(c2ccc(OC)cc2)C(Cl)(Cl)Cl)cc1`, the compound was called inactive in [8], in assay [1], in assay [2], in assay [3], in [4] and in assay [5]. Also, the compound was classed as inactive in [6], in [7], in assay [9] and in assay [10]. For the same compound, in assay [3], the AC50 was 26.5 µM (active).
Take `Cc1cc(Cl)ccc1OCC(=O)O`: the compound was classed as inactive in assay [8], in assay [2], in [4], in [5], in assay [6] and in assay [7]. For the same compound, the compound was classed as inactive in assay [9] and in assay [10].
In the case of `COc1nc(C)nc(NC(=O)NS(=O)(=O)c2ccccc2CCC(F)(F)F)n1`, the compound was called inactive in assay [1], in assay [2], in [3], in [4], in assay [5] and in assay [6]. Further, the compound was called inactive in assay [7], in assay [9] and in [10].
For `Fc1ccc(Oc2ccnc3cc(Cl)cc(Cl)c23)cc1`, the compound was called inactive in assay [2], in assay [4], in [5], in [6], in assay [9] and in assay [10].
With `CNC(=S)S`, the call in assay [2], in assay [4], in assay [5], in [6], in [7] and in [9] was inactive. Further, the compound was called inactive in [10].
On to `COP(=S)(OC)Oc1nc(Cl)c(Cl)cc1Cl`, for which the compound was classed as inactive in [1], in [5], in assay [7] and in [10].
`CCc1nn(C)c(C(=O)NCc2ccc(C(C)(C)C)cc2)c1Cl`: the compound was called inactive in [1], in assay [2], in assay [6] and in assay [7]. Further, the results for the AC50 in assay [4] and in [5] were 0.258 µM (active) and 0.343 µM (active), respectively.
For the compound `CCOC(=O)CC(SP(=S)(OC)OC)C(=O)OCC` (configuration not stated), the compound was classed as inactive in assay [2], in assay [4], in [5], in assay [6], in assay [7] and in assay [9]. For the same compound, the compound was classed as inactive in assay [10].
`CCOC(=O)C(Cl)Cc1cc(-n2nc(C)n(C(F)F)c2=O)c(F)cc1Cl` (configuration not stated): the call in assay [2], in [4], in assay [5], in assay [7] and in assay [9] was inactive.
Consider `C#CCOS(=O)OC1CCCCC1Oc1ccc(C(C)(C)C)cc1` (configuration not stated), for which the compound was called inactive in assay [1], in assay [3], in assay [4], in [5], in assay [6] and in assay [7].
With `CCON=C(CC)C1=C(O)CC(c2c(C)cc(C)cc2C)CC1=O` (configuration not stated), the outcome in [4], in assay [5], in assay [7] and in [9] was inactive.
Consider `COP(N)(=O)SC` (configuration not stated), for which the result in assay [4], in [6], in assay [7], in assay [9] and in assay [10] was inactive.
Take `COc1nc(C)nc(NC(=O)NS(=O)(=O)c2ccccc2Cl)n1`: the outcome in assay [1], in assay [5], in assay [6], in assay [7] and in assay [9] was inactive.
`CS/C(C)=N/OC(=O)N(C)SN(C)C(=O)O/N=C(\C)SC`: the compound was called inactive in assay [1], in [4], in assay [5], in assay [9] and in [10].
Regarding `Cc1ccc(-c2c(Cl)nc(C#N)n2S(=O)(=O)N(C)C)cc1`, the compound was classed as inactive in assay [2], in assay [4], in [5] and in [7].
Regarding `O=C(Nc1ccccc1)Nc1ccnc(Cl)c1`, the compound was called inactive in [1], in [2], in assay [4], in assay [5], in assay [6] and in assay [9]. For the same compound, the half-maximal activity concentration (AC50) in [10] is 50 µM (active).
On to `CN(C)C(=S)SSC(=S)N(C)C`, for which the result in assay [4], in [5] and in assay [10] was inactive.
With `C=CCC1=C(C)[C@@H](OC(=O)[C@@H]2[C@@H](C=C(C)C)C2(C)C)CC1=O`, the outcome in [1], in [2], in assay [5], in assay [6] and in assay [7] was inactive.
For `CC(C)C1(C)N=C(c2nc3ccccc3cc2C(=O)O)NC1=O` (configuration not stated), the compound was called inactive in assay [1], in [3], in assay [4], in assay [5], in assay [6] and in assay [7]. Further, the result in assay [9] and in [10] was inactive.
In the case of `CC1=C(C(=O)Nc2ccccc2)SCCO1`, the compound was classed as inactive in assay [1], in [3], in assay [5], in [7] and in assay [9].
`CC(Oc1ccc(Cl)cc1Cl)C(=O)O` (configuration not stated): the compound was classed as inactive in assay [2], in assay [5] and in [6].
On to `Cc1c(F)c(F)c(COC(=O)C2C(/C=C(\Cl)C(F)(F)F)C2(C)C)c(F)c1F` (configuration not stated), for which the call in assay [2], in assay [4], in assay [5], in [6], in [9] and in [10] was inactive.
For `CCOc1cc(Oc2ccc(C(F)(F)F)cc2Cl)ccc1[N+](=O)[O-]`, in assay [7], the outcome was inactive.
Turning to `CCNc1nc(Cl)nc(NCC)n1`, the outcome in assay [1], in assay [2], in [4], in assay [5], in assay [7] and in assay [9] was inactive.
With `CCCCC(CC)COC(=O)c1ccccc1C(=O)OCC(CC)CCCC` (configuration not stated), the compound was called inactive in [2], in assay [3], in [5], in assay [6], in [7] and in assay [9]. For the same compound, the call in assay [10] was inactive.
Regarding `CCCCNC(=O)n1c(NC(=O)OC)nc2ccccc21`, the compound was called inactive in assay [2], in [4], in assay [5], in [6] and in assay [7].
Turning to `Oc1ccccc1-c1ccccc1`, the outcome in assay [5], in assay [6], in assay [7], in assay [9] and in [10] was inactive.
Turning to `O=C(O)c1nc(Cl)ccc1Cl`, the compound was called inactive in assay [2], in [4], in [5], in assay [7], in [9] and in assay [10].
Turning to `O=C(O)COc1nc(Cl)c(Cl)cc1Cl`, the compound was classed as inactive in assay [6], in assay [7] and in [10].
In the case of `N#Cc1cc(Br)c(O)c(Br)c1`, the call in assay [1], in assay [4], in [5] and in assay [6] was inactive.
